This is part of a sample that, as a whole, favours compounds with a hit. Of some 83,000 tested, about 20% had one in any assay.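 Treatment: one concentration, 48 hours, 96-well format. Scoring: percent growth, with anything below 10 considered active.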 Activity calls are given as the source filed them.

The subject of this test is HT29 colon. The experiment in a line: NCI-60 one-dose screen, 48 h (100 = growth as untreated, 0 = no growth, -100 = all killed). The settings on record: 10 µM unless noted. As for the experimental part:
Growth inhibition of the HT29 human tumor cell line is measured as a screen for anti-cancer activity. Cells are grown in 96 well plates and exposed to the test compound for 48 hours. Compounds are tested at a single concentration, which is 10^-5 M for most compounds. The reported endpoint is percent growth (GI% or GIPRCNT), where numbers from 0 - 100% represent growth inhibition, and numbers from -100% - 0 represent cell death. For example, a value of 40 represents 60% growth inhibition. A value of 0 means no net growth occurred over the course of the experiment. A value of -40 indicates 40% of cells at the beginning of the experiment died by the end of the experiment. A value of -100 means all cells are dead at the end of the experiment.
NCI-60 Human Tumor Cell Lines Screen was performed using the standard one-dose NCI protocol, which is described in more detail at https://dtp.cancer.gov/discovery_development/nci-60/default.htm.
Compounds with GIPRCNT values below 10 were considered active. Activity score was based on GIPRCNT using the following formula: […]
Score is 0 for GIPRCNT values of 100 or above, 50 for GIPRCNT values of 0, and 100 for GIPRCNT values of -100.
As to `N#Cc1c(Nc2ccccc2)nn2cc(-c3nc4ccccc4s3)c(N)nc12`, the growth was 81.8% (inactive).
In the case of `CCC1(CC)NC(=O)c2c(c3ccc(Cl)c(Cl)c3n2C)C1C#N` (stereo not given), the growth was 100% (inactive).
Consider `O=C1Nc2ccccc2/C1=N/c1nc(-c2ccc(Cl)cc2)cs1`, for which the growth was 46.3% (inactive).
Take `COc1cc2c(cc1[N+](=O)[O-])-c1ccc([N+](=O)[O-])cc1/C2=N\O`: the growth is 75.3% (inactive).
The result for `NC(=O)c1cccc(-n2ccc3cc(NC(=O)Nc4cc(C(F)(F)F)cc(C(F)(F)F)c4)ccc32)n1` reads 52.6% (inactive); that for `O=C(CNCCO)Nc1ccc2ncnc(Nc3ccc(OCc4cccc(F)c4)c(Cl)c3)c2c1`, 46.9% (inactive); that for `O=C(NCCN1CCOCC1)OCc1nc2nc(Cl)nc(N3CCOCC3)c2[nH]1`, 122% (inactive).
Regarding `CCCC1C(C(=O)OCC)=C(N)Oc2cc(O)ccc21` (stereo not given), the growth was 97.8% (inactive).
Next, `C=C1C(=O)O[C@H]2[C@H]1CC/C(COC(=O)/C=C/c1c[nH]c3ccccc13)=C\CC[C@@]1(C)O[C@@H]21`: -83.6% (active); `C(=C\c1n(Cc2ccc3ccccc3c2)c(-c2ccccc2)c(-c2ccccc2)[n+]1Cc1ccc2ccccc2c1)/c1ccccc1`: -63.5% (active).
The result for `Fc1ccc(-n2cc(COc3ncnc4sc5c(c34)CCCC5)nn2)cc1Cl` reads 97.3% (inactive).
Next, `CCOC(=O)c1ccc(Nc2ccnc(SCC(=O)c3ccc(C#N)cc3)n2)cc1`: 76.2% (inactive); `CSc1nnc2c(=O)n(C)c(=O)n(C)c2n1`: 111% (inactive); `CN(Cc1ccccc1)c1nc(Cl)c(C2CC(c3ccc(Cl)cc3)=Cc3[nH][nH]c(=O)c32)s1` (stereo not given): 112% (inactive).
Turning to `Clc1ccc(C2CC(c3cccc(Nc4ccncc4)c3)=NN2c2ccccc2)cc1` (stereo not given), the growth was -9.64% (active).
The result for `CC(C)(C)OC(=O)N1CCN(c2ccc(N)cc2)C(=O)C1` reads 117% (inactive); that for `Cc1[nH]n(-c2cccc(Cl)c2)c(=O)c1/C=C1\C=Nc2ccc(Br)cc21`, 11.1% (inactive).
The result for `COc1cccc(CNCCN2C(=O)c3ccc4c5c(ccc(c35)C2=O)C(=O)N(CCNCc2cccc(OC)c2)C4=O)c1` reads 2.39% (active).
Next, `NC(=O)CN1CCN(c2ccccc2Cl)CC1`: 101% (inactive); `Cc1ccc(C2C3CC4CCCCC4N3[C@@]3(C(=O)Nc4cc(Cl)ccc43)C2C(=O)c2nc3ccccc3[nH]2)cc1` (stereo not given in full): 19.5% (inactive); `CCCOc1nc(SCCC)nc2c1cnn2-c1ccccc1`: 83.1% (inactive).
As for `CC(C)Sc1nc(NN)c(C#N)c(-c2ccccc2)n1`, the growth was 111% (inactive).
Next, `CC(C)(C)CC(C)(C)Nc1c(-c2ccc(C(F)(F)F)cc2)nc2cnccn12`: 57.4% (inactive).
Next, `CCCCCCN(C)Cc1ccc(OCCOc2ccc(CN(C)CCCCCC)cc2)cc1`: 1.29% (active); `CCCc1cc2c(cc1Br)OCO2`: 100% (inactive); `COc1ccc(C(=O)/C=C/c2cn(Cc3ccc(Cl)cc3)c3ccccc23)cc1`: 22.8% (inactive).
With `CC[C@H](CC[C@@H](C)[C@H]1CC[C@H]2[C@@H]3CC=C4C[C@@H](OCCc5nn[nH]n5)CC[C@]4(C)[C@H]3CC[C@]12C)C(C)C`, the growth was 94.8% (inactive).
As for `Clc1ccc(N2N=C(c3cccc(Nc4ccncc4)c3)CC2c2ccc(Br)cc2)cc1` (stereo not given), the growth was -2.76% (active).
Next, `O=C1NC(=O)C(=Cc2cn(Cc3ccccn3)c3ccccc23)C(=O)N1`: 111% (inactive).
Consider `CC(C)(O)C1CCCN1C(=O)c1ccccc1I` (stereo not given), for which the growth was 95.4% (inactive).
For the compound `C=C(C)[C@H]1CC/C(C)=C/CC[C@]2(C)O[C@H]2CC/C(COC(=O)[C@@H](OC(C)=O)[C@H](NC(=O)c2ccccc2)c2ccccc2)=C\[C@@H]1O`, the growth was 102% (inactive).
As for `CCN1C(=O)/C(=c2\sc3n(c2=O)NC2C(N=3)N(CC)C(=O)N2CC)c2ccccc21` (stereo not given), the growth was 12.9% (inactive).
Next, `COc1cc(NCCN(CC(C)C)C2CCCC2)c2ncccc2c1`: 71.8% (inactive); `O=C1Nc2c(ccc(Cl)c2Cl)/C1=C/c1ccc(F)cc1`: 91% (inactive); `COc1cc(-c2nc3sccn3c2-c2ccnc(NCCNS(=O)(=O)c3ccc(F)cc3)n2)ccc1F`: 10.8% (inactive).
With `O=C(/C=C/c1ccc[nH]1)c1ccc(-n2ccc(C(F)(F)F)n2)cc1`, the growth was 97.3% (inactive).
The result for `COc1cccc2c1C(=O)c1c(O)c3c(c(O)c1C2=O)C[C@@](O)(C(=O)CO)C[C@@H]3O[C@H]1C[C@H](N)[C@@H](O)[C@H](C)O1` reads -14.8% (active).
For `NC(=S)N/N=C(\c1ccc(Cl)cc1)C1CC1`, the growth is 50.6% (inactive).
Consider `COc1cccc(NC(=O)c2cccc(-c3cc(=O)c4c(OC)c(OC)c(OC)cc4o3)c2)c1`, for which the growth is 50.8% (inactive).
For `COc1ccc(-c2nc(N/N=C/c3c[nH]c4ccccc34)nc(N3CCOCC3)c2C#N)cc1`, the growth was 51.4% (inactive).

Source of the values: PubChem BioAssay (NCI).
